Hits are enriched below; roughly 4.8% of the tested compounds scored in any of these assays.
hcDAF-12 act: activators of H. contortus DAF-12 nuclear receptor | HEK293 hcDAF-12 lit1-tk-luc reporter, luminescence; 0% DMSO, 100% Δ7-dafachronic acid | activation, % at 6.8 µM | hit rate 1.4% among 370,000;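 active = activation above the mean of all tested compounds plus 3 SD, cut at about 5.5% in these data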
ssDAF-12 act: activates DAF-12 receptor from parasite S. stercoralis | activation, % at 6.8 µM | hit rate 1% among 370,000 | HEK293 ssDAF-12/GRIP1 lit1-tk-luc reporter, luminescence; % of 3 µM dafachronic acid response;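 active = activation above the mean over all tested compounds plus 3 SD, cut at about 0.9% in these data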
DAX1 inh-1: blocks DAX1 repression of SF-1 activated StAR promoter | hit rate 1.1% among 370,000 | inhibition, % at 6.8 µM | HEK293T StAR-luciferase reporter, SF-1/DAX-1 repression relief;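 active = inhibition above the mean over all tested compounds plus 3 SD, cut at about 3.6% in these data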;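 also: higher inhibition means more luminescence from relief of DAX-1 repression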
DAX1 inh-2: inhibitors of human orphan nuclear receptor DAX1 (NR0B1) | inhibition, % at 6.75 µM | hit rate 0.99% among 340,000 | P51843 | HEK293 Gal4-DAX1 luciferase reporter, luminescence | AID 504766;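 active = inhibition above the mean over all tested compounds plus 3 SD, cut at about 4.2% in these data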;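 also: inhibition shows as a rise in luminescence from relieved DAX1 repression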
Target sequence (P51843 207-470 limits assumed): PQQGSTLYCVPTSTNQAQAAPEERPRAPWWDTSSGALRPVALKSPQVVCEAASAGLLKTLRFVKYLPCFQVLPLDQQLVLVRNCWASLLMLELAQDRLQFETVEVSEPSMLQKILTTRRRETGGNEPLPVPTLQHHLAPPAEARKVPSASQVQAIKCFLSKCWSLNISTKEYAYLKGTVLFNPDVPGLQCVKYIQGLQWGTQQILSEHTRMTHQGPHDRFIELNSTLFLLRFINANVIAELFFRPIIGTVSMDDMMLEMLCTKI
hgDAF-12 ag: agonists of H. glycines DAF-12 nuclear receptor | HEK293 GAL4-hgDAF12 UAS-luciferase reporter, agonist luminescence; normalized to butyrate control | activation, % at 6.8 µM | hit rate 1.8% among 370,000 | AID 687014;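 active = activation above a cutoff set at the mean of all screened compounds plus 3 SD, cut at about 10% in these data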
SMARCA2 activ: SMARCA2 function activation, primary screen. MG213 cells, MMTV-luciferase reporter, dexamethasone, overnight. activation, % at 9.1 µM. hit rate 1% among 370,000. AID 652017; in the data active = activation above about 7.8%
DAX1 conf: confirmation of human DAX1 (NR0B1) inhibitors; shares compounds with DAX1 inh-1; HEK293T StAR-promoter luciferase reporter, SF-1/DAX-1 repression; inhibition, % at 6.8 µM; hit rate 87% among 2,400; AID 652134;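 active = inhibition above the average of every tested compound plus 3 SD, cut at about 3.8% in these data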;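 also: active compounds raise luminescence by relieving repression of the StAR reporter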
Target sequence (P51843 whole entry, looked up): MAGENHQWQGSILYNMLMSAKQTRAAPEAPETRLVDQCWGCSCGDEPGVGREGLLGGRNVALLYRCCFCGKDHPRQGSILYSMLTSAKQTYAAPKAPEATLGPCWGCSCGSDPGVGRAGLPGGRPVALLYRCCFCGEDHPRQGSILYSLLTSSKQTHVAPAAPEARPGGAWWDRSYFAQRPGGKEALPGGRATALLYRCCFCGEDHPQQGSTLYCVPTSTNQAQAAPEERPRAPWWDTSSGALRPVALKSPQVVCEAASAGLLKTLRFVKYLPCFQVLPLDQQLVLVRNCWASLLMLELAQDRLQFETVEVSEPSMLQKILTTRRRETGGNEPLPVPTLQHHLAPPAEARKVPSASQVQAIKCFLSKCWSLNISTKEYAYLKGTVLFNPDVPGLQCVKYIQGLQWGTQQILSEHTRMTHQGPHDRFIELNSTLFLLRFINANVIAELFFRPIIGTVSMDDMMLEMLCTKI
SF1 AF2mut Luc: nonselective inhibitor or artifact in SF-1 mutant DAX1 counter-screen. inhibition, % at 6.8 µM. hit rate 78% among 2,400. HEK293 StAR-luciferase, SF-1 AF2 mutant, luminescence. AID 652136. shares compounds with DAX1 inh-1;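 active = inhibition above the mean of all tested compounds plus 3 SD, cut at about 3% in these data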
SMARCA2 conf: confirmation of SMARCA2 (BRM) function activators; hit rate 30% among 3,500; MG213 cells, MMTV-luciferase with dexamethasone, luminescence, overnight; MG213 cells expressing E1A, Rb sequestered; DMSO wells 0%, reference activator 100%; shares compounds with SMARCA2 activ; activation, % at 9.1 µM;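 active = activation above its plate's cutoff, the mean activation of tested wells plus 3 SD, cut at about 7.9% in these data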
GAL4-VP16 Luc: activates GAL4-VP16 luciferase, flagging SMARCA2 activator hits. AID 686939. shares compounds with SMARCA2 activ. HEK293 GAL4-VP16 pG5luc reporter, luciferase luminescence; scaled: DMSO wells 0%, SAHA wells 100%. activation, % at 9.1 µM. hit rate 41% among 3,500;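 active = activation above the solvent-only control well mean plus 3 SD, averaged across control plates, cut at about 5.2% in these data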
LXRb hcDAF ctr: LXR-beta agonism as hcDAF-12 counter-screen; shares compounds with hcDAF-12 act; activation, % at 6.8 µM; AID 743027; 3,400 tested, under 10 active; HEK293 Gal4-LXR tk-luc reporter, luminescence, 24 h; normalized: DMSO 0%, positive control 100%;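 active = mean percent activation of the reporter above a cutoff set as the average over tested compounds plus their standard deviation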
hcDAF12 conf: confirmation of H. contortus DAF-12 agonists; shares compounds with hcDAF-12 act; hit rate 61% among 3,400; HEK293 hcDAF-12 lit1-tk-luc reporter, luminescence; % of Δ7-dafachronic acid response; activation, % at 6.8 µM;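 active = mean activation across triplicate tests above the threshold derived from the earlier primary screen, cut at about 5.5% in these data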
hgDAF12 ag: confirmation of H. glycines DAF-12 agonists. HEK293 GAL4-hgDAF12 luciferase reporter, agonist mode; percent of butyrate response. AID 743050. activation, % at 6.8 µM. hit rate 80% among 3,300. shares compounds with hgDAF-12 ag;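 active = mean activation over triplicate wells above the hit cutoff derived from the earlier primary screen, cut at about 11% in these data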
LXR ag 2: activates human LXR-beta, counter-screen for DAF-12 agonists; activation, % at 6.8 µM; shares compounds with hgDAF-12 ag; HEK293 Gal4-LXR luciferase reporter, 24 h; 3,300 tested, under 10 active;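 active = mean activation of the triplicate above a set limit carried over from the primary screen, none filed active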
Of the large screens only hits and unclear results are named; the others gave an inactive call (follow-up assays come after a bar, where shown).

CCOC(=O)C1=CCC(c2ccc([N+](=O)[O-])cc2)N(S(=O)(=O)c2ccc(C)cc2)C1 (configuration not stated)	none (no result: DAX1 inh-2)
Cc1nn(-c2ccccc2)c(Cl)c1/C=N/Nc1nc2ccccc2[nH]1	hcDAF-12 act 9.5, ssDAF-12 act 1.4, DAX1 inh-1 4.8, hgDAF-12 ag 23.8, SMARCA2 activ 7.9 | DAX1 conf 18.0 | SF1 AF2mut Luc 6.3 | LXRb hcDAF ctr inactive | hcDAF12 conf 7.8 | hgDAF12 ag 21.9 | LXR ag 2 inactive
CN(C)c1ccc(N(C)C)c(C(O)(c2ccccc2)c2ccccc2)c1	none (no result: DAX1 inh-2)
COc1ccc2cc3c(N)nn(C(=O)c4ccccc4Cl)c3nc2c1	none
CCCCCn1nnnc1C1(C)Cn2nccc2C(=O)N1Cc1ccco1 (configuration not stated)	none (no result: DAX1 inh-2)
Fc1ccccc1SCc1nnc(-c2ccccc2Br)o1	DAX1 inh-1 6.5, hgDAF-12 ag 14 | DAX1 conf 16 | SF1 AF2mut Luc 7.3 | hgDAF12 ag 20 | LXR ag 2 inactive
COc1ccc(/C=C/c2nc3ccccc3n2Cc2ccc(OC)c(OC)c2)cc1	hcDAF-12 act 7.7, ssDAF-12 act 0.9, DAX1 inh-1 5.9, hgDAF-12 ag 26.8 | DAX1 conf 19.4 | SF1 AF2mut Luc 6.8 | LXRb hcDAF ctr inactive | hcDAF12 conf 8.6 | hgDAF12 ag 15.1 | LXR ag 2 inactive
O=C(Nc1nc2ccccc2[nH]1)c1ccccc1[N+](=O)[O-]	none
Cc1nn(-c2ccccc2)c(Cl)c1/C=N/NC(=O)c1[nH]ncc1Br	hcDAF-12 act 6.0, DAX1 inh-1 12.1, hgDAF-12 ag 14.6 | DAX1 conf 13.0 | SF1 AF2mut Luc 7.3 | hgDAF12 ag 15.1 | LXR ag 2 inactive
Cc1ccc(NC(=S)NC(=O)C2CCCC2)c(Br)c1	hcDAF-12 act 6.3, DAX1 inh-1 9.3, hgDAF-12 ag 15 | DAX1 conf 9.5 | SF1 AF2mut Luc 4.7 | hgDAF12 ag 21 | LXR ag 2 inactive
CC1CCCN(S(=O)(=O)c2ccc(C(=O)Nc3ccccc3-c3nc4ccccc4[nH]3)cc2)C1 (configuration not stated)	none
CCCC(=O)Nc1ccc(NC(=O)c2ccccc2F)cn1	none
O=C(CSc1nnc(-c2ccccc2)n1-c1ccc(Cl)cc1)Nc1ccc(OCc2ccccc2)cc1	none (no result: DAX1 inh-2)
CCCCSc1ncnc2c1ncn2C1CCCCO1 (configuration not stated)	DAX1 inh-1 5.4, DAX1 inh-2 5.9, hgDAF-12 ag 17 | DAX1 conf 11 | SF1 AF2mut Luc 6.0 | hgDAF12 ag 16 | LXR ag 2 inactive
COc1ccccc1-c1cccc2c3c([nH]c12)[C@@H]1C[C@H]2[C@@H](CN1CC3)[C@H](C)ON2C	none (no result: DAX1 inh-2)
COC(=O)[C@H]1C[C@@]2(Oc3ccc(Br)cc3)c3ccccc3N(C(=O)OC(C)(C)C)[C@H]2N1C(=O)OC(C)(C)C	none (no result: DAX1 inh-2)
Cc1cc(C)c(NN=c2c(=O)c3ccccc3c2=O)c(C)c1	none
CCCC(=O)N(CCN1CCOCC1)c1nc2c(OCC)cccc2s1	none (no result: hcDAF-12 act, ssDAF-12 act, DAX1 inh-1, hgDAF-12 ag, SMARCA2 activ)
NC1=NC(=O)C(=Cc2ccccc2)S1	none
COc1cccc2[nH]c(-c3ccccn3)nc12	hcDAF-12 act 6.4, DAX1 inh-1 7.2, hgDAF-12 ag 18.0 (no result: DAX1 inh-2) | DAX1 conf 8.6 | SF1 AF2mut Luc 5.6 | hgDAF12 ag 15.8 | LXR ag 2 inactive
CCCCOc1ccc(-c2cnc3ccccc3n2)cc1	hcDAF-12 act 9.0, DAX1 inh-1 6.8, hgDAF-12 ag 22.9 | DAX1 conf 14.2 | SF1 AF2mut Luc 3.5 | LXRb hcDAF ctr inactive | hcDAF12 conf 6.4 | hgDAF12 ag 12.5 | LXR ag 2 inactive
COc1ccc(C(=O)c2oc3ccc(OC)cc3c2N)cc1	DAX1 inh-1 6.1, hgDAF-12 ag 21 | DAX1 conf 12 | SF1 AF2mut Luc 5.8 | hgDAF12 ag 15 | LXR ag 2 inactive
Cc1ccc2nc(-c3ccc(NC(=O)C(C)N4C(=O)c5ccccc5C4=O)cc3)sc2c1 (configuration not stated)	hcDAF-12 act 8.6, DAX1 inh-1 6.2, hgDAF-12 ag 21 | DAX1 conf 8.8 | SF1 AF2mut Luc 5.8 | LXRb hcDAF ctr inactive | hcDAF12 conf inactive | hgDAF12 ag 13 | LXR ag 2 inactive
c1ccc(OCc2nnc3sc(-c4cccs4)nn23)cc1	none
CC(C)Cc1ccc(/C=C/C(=O)N2CCOCC2)cc1	ssDAF-12 act 1.4, DAX1 inh-1 6.0, hgDAF-12 ag 15.8 | DAX1 conf 9.5 | SF1 AF2mut Luc 5.2 | hgDAF12 ag 12.1 | LXR ag 2 inactive
COc1cccc(CNC(=O)[C@H]2CCCN2C(=O)[C@H]2CCCN2C(=O)c2cccc3ccccc23)c1	none (no result: DAX1 inh-2)

Screening data as filed in PubChem.
